Target: TMEM147
Test: pooled miR-30 sensor sort-seq; sequence = guide strand
Conditions: shRNA
Also: reference of the scale not given here.

Which sensor-assay potency score (higher = more potent) does the source give for TATCAGGTCTGCCACATCCACG here?
The sensor-assay potency score (higher = more potent) was -1.57.

Which sensor-assay potency score (higher = more potent) does the source give for TTATCATCCAGACCTGAGCAGA here?
Its sensor-assay potency score (higher = more potent) is -0.978.

TCATAGCGTGTTATCATCCAGA was tested. Which sensor-assay potency score (higher = more potent) did it give?
Its sensor-assay potency score (higher = more potent) is -0.557.

How did the sensor-assay potency score (higher = more potent) turn out when TTGGAGTCTATGCTCATCTGGA was run?
Its sensor-assay potency score (higher = more potent) is -0.274.

Which sensor-assay potency score (higher = more potent) does the source give for TAGACCTATCAGGTCTGCCACA here?
The sensor-assay potency score (higher = more potent) was -1.51.

For TAATGGACCAGACTGATGTTGG, which sensor-assay potency score (higher = more potent) is on record?
Its sensor-assay potency score (higher = more potent) is -0.822.

TAGAGCTGCCCAACTGCCCAGC was tested. Which sensor-assay potency score (higher = more potent) did it give?
Its sensor-assay potency score (higher = more potent) is -1.02.

For TCTGGATGTACTTCCAGTCAAA, which sensor-assay potency score (higher = more potent) is on record?
Its sensor-assay potency score (higher = more potent) is -1.49.

TTGTACTCGGACAGGCCGCTGC was tested. Which sensor-assay potency score (higher = more potent) did it give?
The sensor-assay potency score (higher = more potent) was -1.

Which sensor-assay potency score (higher = more potent) does the source give for TGTGGTACAGATCATAGCGTGT here?
The sensor-assay potency score (higher = more potent) was -0.505.

Which sensor-assay potency score (higher = more potent) does the source give for TTGTAGGTGATGAAGTAGGGGA here?
Its sensor-assay potency score (higher = more potent) is -0.423.

Target: TMEM156
Test: as above
Conditions: shRNA

For TTCCTGAGAAATAAAATCCATG, which sensor-assay potency score (higher = more potent) is on record?
The sensor-assay potency score (higher = more potent) was -1.19.

Which sensor-assay potency score (higher = more potent) does the source give for TTTGTCTCTATGACTCTGCCAC here?
Its sensor-assay potency score (higher = more potent) is -0.207.

Which sensor-assay potency score (higher = more potent) does the source give for TTAAGAGAACAGATGTAGGTTT here?
Its sensor-assay potency score (higher = more potent) is 0.112.

How did the sensor-assay potency score (higher = more potent) turn out when TACACTGAAGTTAAAGTGCTGA was run?
Its sensor-assay potency score (higher = more potent) is 0.144.

How did the sensor-assay potency score (higher = more potent) turn out when TAGTTTATCGATTTCTCCTTGC was run?
Its sensor-assay potency score (higher = more potent) is -0.128.

Which sensor-assay potency score (higher = more potent) does the source give for TTGTTGATCTTCCAGTGTGGTT here?
Its sensor-assay potency score (higher = more potent) is -1.08.

With TAGATTGCAAACACACTTCCAG as the sequence, how does the sensor-assay potency score (higher = more potent) read?
Its sensor-assay potency score (higher = more potent) is 0.703.

Which sensor-assay potency score (higher = more potent) does the source give for TTTTATATCCATCTCCAGGTGC here?
The sensor-assay potency score (higher = more potent) was -0.346.

Source: the OligoGym collection
